NFkB transloc inh: inhibitors of IL-1B driven NFkB p65 nuclear import, primary screen, imaging, HUVEC, IL-1B stimulus, high-content imaging; 0.43% of 94,000 active; HUVEC IL-1B NFkB p65 nuclear translocation imaging; inhibition, % at 2 µM;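 active = inhibition above about 30% together with a positive call from visual inspection of the well image, limit read from the data; inconclusive = inhibition above a set limit but visual check negative; inactive = inhibition not above a set limit, visual check negative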;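 note: nuclear over cytoplasmic p65 intensity ratio measured by imaging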
PTK2B oligo ant: antagonists of Pyk2 self-association, primary screen, Q293 cells, FERM NanoBiT luminescence, HTS; 0.83% of 99,000 active; z-score (the deposit names both 25 µM and 10 µM); AID 1347419, 2020; stronger effect = lower value;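 active = Z-score of -3 or lower, scaled per plate to the spread of control and sample wells; inactive = z-score above -3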;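 note: negative z-score means lost luminescence so less FERM oligomerization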
PLK1 PBD inh: Plk1 polo box domain binding inhibitors, primary screen, biochemical, fluorescence polarization. Plk1 PBD phosphopeptide binding. inhibition, %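 (tested at about 20 µM)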. 0.13% of 97,000 active. AID 693, 2007; in the data active = inhibition above about 34%, passing the limit was not always enough
Target sequence (P53350 whole entry, looked up, the tested form may be a part): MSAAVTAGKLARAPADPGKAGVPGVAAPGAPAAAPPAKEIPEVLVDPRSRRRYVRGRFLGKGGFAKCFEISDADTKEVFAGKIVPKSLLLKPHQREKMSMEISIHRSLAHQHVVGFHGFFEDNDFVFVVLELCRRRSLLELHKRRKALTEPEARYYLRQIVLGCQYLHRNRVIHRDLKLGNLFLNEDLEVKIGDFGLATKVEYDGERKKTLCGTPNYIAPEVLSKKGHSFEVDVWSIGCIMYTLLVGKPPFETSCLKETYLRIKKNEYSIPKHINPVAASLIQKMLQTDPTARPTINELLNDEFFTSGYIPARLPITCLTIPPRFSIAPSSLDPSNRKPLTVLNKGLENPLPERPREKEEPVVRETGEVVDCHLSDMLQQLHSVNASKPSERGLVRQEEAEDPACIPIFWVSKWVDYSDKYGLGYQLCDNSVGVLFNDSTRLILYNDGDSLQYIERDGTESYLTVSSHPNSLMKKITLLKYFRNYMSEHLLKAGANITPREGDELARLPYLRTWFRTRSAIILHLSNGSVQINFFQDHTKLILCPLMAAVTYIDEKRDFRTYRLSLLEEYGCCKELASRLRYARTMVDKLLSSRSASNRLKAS
IL1B cytotox: cytotoxicity in IL-1B stimulated HUVEC, primary screen, cytotoxicity control for IL-1B NFkB translocation project, imaging, Hoechst nuclear count, IL-1B stimulus; AID 845, 2007; cell count reduction, % at 2 µM; HUVEC cell count loss; 0.41% of 94,000 active;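 active = cell count reduction more than 3 SD above the screen-wide mean, cut at about 70% in these data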
NFkB transloc pot: enhancers of NFkB p65 translocation in HUVEC – imaging, IL-1B stimulus, high-content imaging, primary screen; HUVEC IL-1B NFkB p65 nuclear translocation imaging; 0.3% of 94,000 active; AID 819, 2007; activation, % at 2 µM;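 active = activation above 40%, about the mean plus 3 SD, also judged a hit on visual image review; inconclusive = activation above 40% but not a hit on visual review; inactive = activation not above 40% and no visual hit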;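 note: percent activation is computed from the nuclear over cytoplasmic p65 intensity ratio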
PLK1 kinase inh: human PLK1 kinase inhibitors, primary screen, biochemical, TR-FRET | Serine/threonine-protein kinase PLK1 (Homo sapiens), P53350 | recombinant PLK1 kinase, TR-FRET peptide phosphorylation | inhibition, % at 10 µM | 0.53% of 97,000 active | AID 619, 2007;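 active = inhibition of 50% or more in the single-concentration screen; inactive = inhibition below 50%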
PLK1 confirm: PLK1 kinase activity inhibitors, confirmation, biochemical, TR-FRET, duplicate runs | shares compounds with PLK1 kinase inh | 20% of 210 active | inhibition, % at 10 µM | recombinant PLK1 kinase, TR-FRET peptide phosphorylation;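 active = inhibition at or above 50% in each of two repeat confirmation tests; inconclusive = one repeat below 50% inhibition, the other above; inactive = both repeats at or below 50% inhibition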
Plk1 interf: compound interference with Plk1 assay readout, artefact control for Plk1 kinase inhibitor project, biochemical, TR-FRET, compound added post-reaction; inhibition (interference), % at 10 µM; 210 tested, under 10 active; shares compounds with PLK1 kinase inh;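 active = both duplicate runs show 50% or greater inhibition; inconclusive = only one duplicate run shows over 50% inhibition; inactive = both runs show under 50% inhibition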
Redox H2O2 DR: redox cycling hydrogen peroxide generation, dose response, artefact control for Plk1 PBD inhibitor project, biochemical. shares compounds with PLK1 PBD inh. redox cycling H2O2 generation, DTT, counter-screen. EC50, µM. 120 tested, under 10 active; call rule not given here
Large screens that a line does not name were inactive (follow-up assays come after a bar, where shown). The list is not random: actives were taken first. Their share in the collection is about 2.2%.

CN(C)CC1CSCCC1(O)c1cccc(Cl)c1 (stereo not drawn)	none
CCOC(=O)c1ccc(NC(=O)c2c(O)[nH]c(=O)[nH]c2=O)cc1	PLK1 PBD inh 59 | Redox H2O2 DR inactive
C=Cn1ccnc1P(=S)(c1nccn1C=C)C1CCCCC1	none
CCOc1ccccc1-n1c(O)c(C=NCCCN(CC)CC)c(=O)[nH]c1=O	none
O=C1C(=O)c2ccccc2-c2ccccc21	PLK1 PBD inh 95 (no result: PTK2B oligo ant) | Redox H2O2 DR inactive
COC(=O)CC1=C(C(=O)OC)C2(C(=O)Nc3c(C)cccc32)C(C#N)=C(N)O1 (stereo not drawn)	none
CCCNC(=O)c1c(N)n(Cc2ccco2)c2nc3ccccc3nc12	none (no result: PTK2B oligo ant)
COc1ccc(Cn2c(N)c(C(=O)NCc3ccco3)c3nc4ccccc4nc32)cc1OC	PLK1 kinase inh 72 | PLK1 confirm 71 | Plk1 interf inactive
Cc1nc2c(=O)n(C)c(=O)nc-2n(C)n1	PLK1 PBD inh 116 | Redox H2O2 DR 1.6
CCn1nc(-c2ccccc2)nc2c(=O)n(C)c(=O)nc1-2	none (no result: NFkB transloc inh, PLK1 PBD inh, IL1B cytotox, NFkB transloc pot, PLK1 kinase inh)
CN1/C(=C\C=C\C2=[N+](C)c3ccc4ccccc4c3C2(C)C)C(C)(C)c2ccccc21	PLK1 kinase inh 86 (no result: PTK2B oligo ant) | PLK1 confirm inconclusive | Plk1 interf inactive
